Source: PubChem BioAssay (National Center for Advancing Translational Sciences (NCATS))
Compounds with a hit are over-represented: about 12% of the library has one in this group of screens.
HP1b binding inh: inhibitors of HP1-beta chromodomain binding to methylated histone tails; AlphaScreen HP1-beta / biotin-H3K9me3 peptide binding; Potency, µM (highest dose often 114 µM), for the others: at the highest dose activity change, negative = inhibition, usual class: inhibitors; 0.56% of 390,000 active; AID 540317; further: nearly all actives have a fitted effect of over 70% in size
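Compound inhibition of the preformed complex between 50 nM HP1-beta and 50 nM biotinylated H3K9me3 peptide was read by AlphaScreen. Buffer was PBS pH 7.4 with 0.01% Tween-20. Incubations ran 30 min at room temperature, with 10 ug/mL donor/acceptor beads.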
BAZ2B block: BAZ2B (human) inhibition; Q9UIF8; AlphaScreen BAZ2B-H3K14Ac peptide displacement; Potency, µM (top dose mostly 114 µM), inactives show at the highest dose activity change, negative = inhibition, hits mostly inhibitors; 4.4% of 360,000 active; further: on the % scale 0 is the no-effect control and ±100 the full control effect; nearly all actives have a fitted effect of over 60% in size
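AlphaScreen displacement of biotin-H3(5-23)K14Ac peptide (50 nM final) from BAZ2B (50 nM final) in PBS pH 7.4, 0.01% Tween-20; complex preformed 30 min RT, then compounds (top 110 uM) 30 min RT, beads 20 min dark.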
PLK1 PBD block: blocks phosphopeptide binding to human PLK1 polo-box domain. P53350. Plk1 PBD binding of FITC phosphopeptide, fluorescence polarization. Potency, µM, for inactives: max response, negative = inhibition, actives largely listed as inhibitors. 2.8% of 360,000 active. AID 720504; further: series mostly up to about 57 µM; on the % scale 0 is the no-effect control and ±100 the full control effect; nearly all actives have a fitted effect of over 65% in size
Target sequence (P53350 whole entry, looked up, the tested form may be a part): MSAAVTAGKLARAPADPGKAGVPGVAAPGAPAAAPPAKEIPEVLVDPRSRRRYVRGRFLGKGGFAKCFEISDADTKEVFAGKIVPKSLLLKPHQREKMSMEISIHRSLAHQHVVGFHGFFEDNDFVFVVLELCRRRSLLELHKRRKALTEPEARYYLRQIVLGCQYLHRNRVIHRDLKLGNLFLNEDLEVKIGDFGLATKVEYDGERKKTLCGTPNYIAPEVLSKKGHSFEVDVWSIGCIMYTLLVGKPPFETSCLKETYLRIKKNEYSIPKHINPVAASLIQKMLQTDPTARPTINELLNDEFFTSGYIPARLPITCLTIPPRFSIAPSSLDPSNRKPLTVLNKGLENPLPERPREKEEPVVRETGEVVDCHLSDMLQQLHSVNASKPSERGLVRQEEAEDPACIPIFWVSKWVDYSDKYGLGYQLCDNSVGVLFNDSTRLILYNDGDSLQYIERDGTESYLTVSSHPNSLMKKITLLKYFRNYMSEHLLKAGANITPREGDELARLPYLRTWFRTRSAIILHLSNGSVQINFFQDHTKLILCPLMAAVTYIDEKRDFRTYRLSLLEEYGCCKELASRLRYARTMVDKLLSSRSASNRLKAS
Sfp PPTase inh: inhibitors of Bacillus subtilis Sfp phosphopantetheinyl transferase | 3.5% of 310,000 active | Biochemical Sfp PPTase activity, qHTS | Potency, µM, without a hit: largest response in the series, negative = inhibition, hits mostly inhibitors;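 further: the enzyme is Sfp with the accession as filed and its product quenches rhodamine fluorescence; 0% = enzyme reaction without inhibitor and -100% = no enzyme wells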
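Reaction rates are the 30-min fluorescence difference (ex 525, em 598 nm) in wells containing 15 nM Sfp, 5 uM rhodamine-CoA and 12.5 uM BHQ-2-YbbR at pH 7.6 with 10 mM MgCl2.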
G9a inh: inhibitors of human histone lysine methyltransferase G9a. Potency, µM (doses to about 102 µM), inactives show at the top dose activity, negative = inhibition, most hits filed as inhibitors. G9a H3K9 monomethylation, AlphaScreen, 2 h. AID 504332. 8.8% of 350,000 active. Q96KQ7; further: on the % scale 0 is the no-effect control and ±100 the full control effect; nearly all actives have a fitted effect of over 75% in size
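G9a (20 nM) preincubated 15 min RT with compounds, then 500 nM biotinylated H3K9 peptide and 20 uM SAM added; 2 h RT reaction. Monomethyl-H3K9 product detected by AlphaScreen with anti-H3K9me1 antibody, streptavidin donor and anti-rabbit IgG acceptor beads.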
JMJD2A Tudor inh: JMJD2A Tudor domain (human) inhibition | O75164 | AID 504339 | AlphaScreen JMJD2A-Tudor / H3K4me3 peptide binding | 4.4% of 390,000 active | Potency, µM (highest dose often 114 µM), for inactives: at the highest dose activity change, negative = inhibition, actives largely listed as inhibitors; further: on the % scale 0 is the no-effect control and ±100 the full control effect; nearly all actives have a fitted effect of over 50% in size
* marks the source's active call; other numbers are inactive results; ? = inconclusive; / = not tested or not shown; ! = not active in a repeat; [ ] = another dose, or the depositor's remark. The call rests on the fitted dose curve; in most records, active means well fitted curve in the direction sought with a large enough effect; inconclusive means small, poorly fitted or top-dose-only effect, or another doubt; inactive means no such curve, though single readings can be large; an effect the other way counts as inactive or inconclusive. Potency means the concentration at half of the fitted maximal effect.

SMILES	HP1b binding inh	BAZ2B block	PLK1 PBD block	Sfp PPTase inh	G9a inh	JMJD2A Tudor inh
CC1CC(C)(C)NC(=S)N1CCC(=O)NCc1ccc(F)cc1 (stereo not drawn)	20%	-3%	1%	10%	40µM*	-7%
O=C(CSc1nc(=O)n(Cc2ccccn2)c2c1CCC2)Nc1ccc(F)cc1F	8%	-6%	-4%	/	9%	-17%
COc1ccc(OC)c(NC(=O)CCN2CC(C)OC(C)C2)c1 (stereo not drawn)	28%	7%	3%	5%	26%	-3%
CCOC(=O)c1ccc(N2C(=O)c3n[nH]c(-c4ccco4)c3C2c2ccc(O)c(OC)c2)cc1 (stereo not drawn)	?	/	/	/	22µM*	?
CCOC(=O)CNC(=O)CSc1nnc(SCC(=O)NCC(=O)OCC)s1	27%	-1%	-10%	?	18µM*	6%
O=[N+]([O-])c1ccc(Cl)c(S(=O)(=O)/N=C(/Nc2cccnc2)c2ccccc2)c1	7%	/	-7%	/	/	-21%
CC(C)OC(=O)[C@@H]1CC[C@H](C)[C@@H](CCC[C@@H]2CC=C[C@H](CC#N)O2)O1	/	/	/	-1%	/	/
CNc1c(NS(=O)(=O)c2ccc(CC(C)C)cc2)c(=O)oc2ccccc12	21%	2%	2%	-5%	-9%	-7%
CCOc1ccc(NS(=O)(=O)c2ccc(C(=O)N(C)CC(=O)Nc3ccccc3Br)cc2)cc1	36%	/	4%	/	/	-4%
CCOC(=O)C1=C(CSc2nc(CC)c(C)cc2C#N)OC(N)=C(C#N)C1c1ccc(OC)cc1 (stereo not drawn)	21%	-25%	?	7.9µM*	4.5µM*	32µM*
COc1ccc(/C=C2\SC(=S)N(NS(=O)(=O)c3ccc(C)cc3)C2=O)c(OC)c1	-19%[57 µM]	?	?	-26%	-46%	56µM*
CN(CCOc1ccccc1)CC(=O)Nc1cccc(C#N)c1	39%	11%	1%	6%	19%	4%
N#CC1(NC(=O)CSc2n[nH]c(-c3ccccc3)n2)CCCCC1	32%	-3%	-6%	/	8.9µM*	-10%
Cc1ccc(C2=C(O)c3ccccc3C(=O)C2=O)cc1	-5%	?	2%	-2%	/	-5%
COCCn1c(SCC(=O)c2ccc(F)cc2)nnc1C(C)C	5%	-11%	?	56µM*	?	45µM*
COC(=O)C1CCN(C(=O)COC(=O)CNC(=O)c2ccc(Cl)cc2Cl)CC1	30%	12%	-23%	/	3%[12.7 µM]	-3%
CCc1nnc2c(NCCc3ccc(OC)c(OC)c3)nc3ccccc3n12	10%	?	27µM*	6%	4%	32µM*!
CC(=NNC(=S)N1CCCCC1)c1cccc(C)n1	?	/	?	/	/	25µM*
CCOC(=O)c1c(NC(=S)Nc2ccc(OC)cc2)sc2c1CCC2	?	?	?	?	-48%[59 µM]	-9%
Cc1cccc(-n2nnnc2S(C)(=O)=O)c1	76%	-2%	/	/	-8%[59 µM]	-15%
O=C1CSC(=S)N1/N=C/c1c(F)cccc1F	-39%	-20%	?	?	50µM*	?
CCN(CC)CCSc1nnc2c3cc(C)ccc3n(Cc3ccccc3)c2n1	4%	-30%	?	6%	-41%	?
CCCNC(=S)NCCN1CCCCC1	-27%	?	-20%	?	8.9µM*	40µM*
Oc1ccccc1-c1nc(-c2cccs2)c(-c2cccs2)[nH]1	41%	?	/	/	-2%[59 µM]	?
Cc1scc2c1N(C(=O)CN1CCN(C)CC1)c1ccccc1NC2=O	12%	?	19%	16%	35µM*!	-12%
Nc1sc2c(c1C(=O)NC1CC1)CCCC2	?	/	19µM*	/	/	?
CCOC(=O)CSC1=C(C#N)C(c2ccc(Cl)cc2)CC(=O)N1 (stereo not drawn)	26%	2%	-24%	-2%	79µM*	-17%
CN(Cc1ccccc1)C(=O)c1ccc2c(c1)N(Cc1ccc(Cl)cc1)C(=O)c1ccccc1S2=O (stereo not drawn)	20%	-22%	/	/	-49%[59 µM]	-8%
O=c1[nH]c2ccccc2nc1C(Cl)c1ccccc1 (stereo not drawn)	/	56µM*	/	-12%	?	/
